An excerpt weighted towards active compounds, which were near 1.8% of everything screened.
KLF5 inhibitor: KLF5 expression inhibitors, primary screen, DLD-1 cells, luminescence; 0.23% of 290,000 active; AID 1700, 2009; DLD-1 KLF5 promoter-luciferase reporter; inhibition, % at 5 µM;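 active = inhibition above a per-plate limit of that plate's mean compound inhibition plus 3 SD, cut at about 60% in these data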;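 also: 0% = DMSO wells and 100% = LY294002 at 200 µM; higher means less KLF5 promoter-driven luciferase light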
Ba/F3 V617F tox: reduced viability of JAK2V617F-dependent Ba/F3 cells, primary screen, JAK2V617F inhibitor project, cell-based, Ba/F3 EpoR-JAK2V617F, luminescence. ATP luminescence. inhibition, % at 5.6 µM. 1.1% of 220,000 active. AID 1446, 2008;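 active = inhibition above the campaign mean plus 3 SD over all tested compounds, cut at about 24% in these data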;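 also: cytokine-independent growth of Ba/F3 cells driven by EpoR plus mutant JAK2; 0% = DMSO-treated cells and 100% = JAK inhibitor I control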
IEC-6 cytotox: cytotoxicity in IEC-6 intestinal epithelial cells, primary screen, cytotoxicity control for KLF5 inhibitor project, cell-based, luminescence | inhibition, % at 5 µM | AID 1825, 2009 | 0.78% of 290,000 active | IEC-6 cytotoxicity, luminescence viability;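 also: 0% = plate median of test compound wells and 100% = cytotoxic reference compound wells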
BaF3 parental: parental Ba/F3 cell viability inhibition, counter-screen for JAK2V617F inhibitor project, murine pro-B, CellTiter-Glo luminescence | 1.1% of 220,000 active | inhibition, % at 5.6 µM | CellTiter-Glo ATP luminescence;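 active = inhibition above a per-campaign cutoff, the mean inhibition of all tested compounds plus 3 SD, cut at about 27% in these data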;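 also: 0% = DMSO wells and 100% = JAK Inhibitor I control wells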
APP 5UTR inh: inhibitors of APP translation via 5'UTR reporter, primary screen, APP 5'UTR luciferase, SH-SY5Y cells | 0.82% of 190,000 active | SH-SY5Y APP 5'UTR-luciferase reporter, luminescence | AID 1285, 2008 | inhibition, % at 2 µM;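 active = inhibition above a set limit, derived from the sample mean plus 3 SD, cut at about 45% in these data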
IEC-6 cytotox cf: cytotoxic compounds in IEC-6 epithelial cells, confirmation, cytotoxicity control, cell-based, luminescence; inhibition, % at 5 µM; IEC-6 rat intestinal epithelial viability; 63% of 1,900 active; shares compounds with IEC-6 cytotox;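 also: 0% = vehicle and 100% = reference cytotoxic drug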
* = called active by the depositor; · = no result given; ! = a repeat was not active. Rule as the data show it, unless noted: active = inhibition above about 22%; inactive = the rest.

SMILES	KLF5 inhibitor	Ba/F3 V617F tox	IEC-6 cytotox	BaF3 parental	APP 5UTR inh	IEC-6 cytotox cf
COc1ccc(C2=NOC(C(=O)NCc3cccs3)C2)cc1 (stereo not drawn)	11	0	22	3	2	·
O=C(Nc1ccc(Cl)cn1)c1ccccc1[N+](=O)[O-]	-14	2	7	5	-18	·
O=C(Nc1ccc(N2CCN(Cc3ccccc3F)CC2)cc1)c1ccc([N+](=O)[O-])o1	19	·	72*	·	·	33*
COc1ccc(-c2cc(C)no2)cc1S(=O)(=O)N(C)c1ccc(C)c(C)c1	-21	·	3	·	·	·
COc1ccc(NC(=O)c2nc(S(=O)(=O)Cc3cccc(C)c3)ncc2Cl)c(OC)c1	24	·	66*	·	·	20
O=C(Nc1ccc(N2CCCCC2)cc1)c1ccc([N+](=O)[O-])o1	10	·	80*	·	·	15
CSCC[C@H](NC(=O)Cc1c(C)c2c(cc(C)c3c(C)coc32)oc1=O)C(=O)O	-51	·	-4	·	·	·
Cc1ccc(NC(=O)Cn2cc(C(=O)C3CC3)c3ccccc32)c(C)c1	13	·	-3	·	·	·
Cc1ccc(C(=O)CCNc2ccc(F)c(Cl)c2)o1	-7	46*	31*	58*	-31	34*
COc1ccc(/C=N\N=C2/SC(CC(=O)O)C(=O)N2c2ccc(O)cc2)cc1OC (stereo not drawn)	-16	-2	-10	4	-5	·
Cc1ccc(-c2[nH]ncc2/C=C(\C#N)C(=O)NC2CCCCC2)cc1	13	5	22*	6	-27	18
CC(C)(C)C(=O)N1CCN(c2ccc(NC(=O)c3ccc([N+](=O)[O-])o3)cc2)CC1	47	·	101*	·	·	58*
CCOc1ccc(CCNC(=O)C2CCN(S(=O)(=O)N3CCOCC3)CC2)cc1OCC	1	-1	-4	4	6	·
O=c1[nH]c(/C=C/c2cccc3ccccc23)nc2ccccc12	2	3	7	3	-16	·
CCCC(=O)Nc1nc2ccc(NC(=O)c3ccccc3F)cc2s1	36	82*	75*	80*	76*	55*
Cc1c(N/N=C(\C#N)C(=O)c2ccccc2)c(=O)n(-c2ccccc2)n1C	37	12	39*	10	77*	44*
COc1cccc(N2CC(O)=C(c3nc4ccccc4s3)C2=N)c1	29	76*	79*	81*	88*	57*
O=C1CCCc2cc3c(cc21)CC1(C3)Cc2cc3c(cc2C1)C(=O)CCC3	17	-3	32*	-6	·	35*
O=C(O)c1ccc(N/N=C/c2ccc(-c3ccc(Br)cc3)o2)cc1	-27	·	28*	·	·	28*
Cc1ccc(Nc2nc(N3CCOCC3)nc(N3CCOCC3)n2)cc1C	-6	·	84*	·	·	88*
CC1CN(CC(O)COc2ccc(C#N)cc2)CCN1CC(O)COc1ccc(C#N)cc1 (stereo not drawn)	-58	·	2	·	·	·
CCCOc1ccc(S(=O)(=O)n2cc(F)c(=O)[nH]c2=O)cc1	-5	·	44*	·	·	7
COc1cc2ncnc(NCc3cccs3)c2cc1OC	17	2	33*	8	-7	32*
CCOc1cc(/C=N\NC(=O)Cn2nnc3ccccc32)ccc1O	-4	0	2	9	13	·
COc1ccc(OC)c(Nc2ncnc3ccc(Br)cc23)c1	14	·	5	·	·	·
CC(=O)N1CCN=C1SCc1cccc(C)c1	-33	·	-4	·	·	·
CCc1ccc(Nc2cc(=O)n(C3CCCCC3)c(=O)[nH]2)cc1	-63	-2	-14	2	-20	·
CC(=O)c1ccc(OCCCC(=O)Nc2cc(Cl)ccc2-n2cncn2)cc1	-12	·	7	·	·	·
COC(=O)c1ccc(/C=N/NC(=O)C(=O)NCc2ccccc2)cc1	-3	-3	3	2	4	·
COc1ccc2c(C=Nc3c(C)n(C)n(-c4ccccc4)c3=O)c(O)n(Cc3ccco3)c(=O)c2c1	6	0	2	-2	-4	·

Compound activity (PubChem BioAssay)
